Compound activity from PubChem BioAssay.
Only a selection was taken, and hits are over-represented in it overall.
G9a block: blocks human histone lysine methyltransferase G9a; AID 504332; Potency, µM (series often up to 102 µM), without a hit: at the highest dose activity, negative = inhibition, usual class: inhibitors; G9a H3K9 monomethylation, AlphaScreen, 2 h; Q96KQ7; actives 8.8% (n = 350,000); further: on the % scale 0 is the no-effect control and ±100 the full control effect; nearly all actives have a fitted effect of over 75% in size
Target sequence (Q96KQ7 913-1193 limits assumed): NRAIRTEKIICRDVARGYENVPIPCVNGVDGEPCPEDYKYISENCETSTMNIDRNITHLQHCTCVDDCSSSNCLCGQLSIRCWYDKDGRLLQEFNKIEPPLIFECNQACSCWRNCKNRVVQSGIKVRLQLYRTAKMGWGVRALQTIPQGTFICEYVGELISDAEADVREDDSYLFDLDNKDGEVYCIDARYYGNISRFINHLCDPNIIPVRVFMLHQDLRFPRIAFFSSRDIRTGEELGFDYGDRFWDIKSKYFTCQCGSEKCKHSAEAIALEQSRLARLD
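Step 1: enzyme (final 20 nM) with compound, 15 min RT. Step 2: substrate peptide 500 nM and SAM 20 uM, 2 h RT. Step 3: anti-H3K9me1 antibody and AlphaScreen beads, 10 min, then plate read.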
Glioma ERSR ind: ER stress response induction in glioma | U87-MG GRP78 promoter luciferase reporter, 16 h | Potency, µM, without a hit: top-dose activation, most hits filed as activators | actives 0.02% (n = 420,000); further: series mostly up to about 76 µM; % of control where 0% means no effect; nearly all actives have a fitted effect of over 35% in size
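Stably transfected U87-MG glioma cells carrying a GRP78-based luciferase sensor; 16 h compound incubation. Luminescence end-point read 10 min after Bright-Glo addition at room temperature.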
Sfp PPTase inh: inhibitors of Bacillus subtilis Sfp phosphopantetheinyl transferase. AID 1490. actives 3.5% (n = 310,000). Potency, µM, for the others: largest response in the series, negative = inhibition, usual class: inhibitors. Biochemical Sfp PPTase activity, qHTS;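 further: the enzyme is Sfp with the accession as filed and its product quenches rhodamine fluorescence; 0% = enzyme reaction without inhibitor and -100% = no enzyme wells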
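Buffer: 50 mM Hepes-Na pH 7.6, 10 mM MgCl2, 0.01% Nonidet P-40, 0.01% BSA. Enzyme 15 nM, pre-exposed to compound 15 min; substrates then added and fluorescence change tracked over 30 min.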
12-LOX inh: inhibitors of human 12S-lipoxygenase ALOX12; purified 12hLO, xylenol orange hydroperoxide absorbance; P18054; AID 1671190; actives 1.1% (n = 580,000); Potency, µM (highest dose often 108 µM), for inactives: top-dose activity change, negative = inhibition, usual class: inhibitors; further: on the % scale 0 is the no-effect control and ±100 the full control effect
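Purified human 12hLO at 150 nM in 25 mM Hepes, 0.01% Triton X-100, pH 7.0, preincubated 15 min at room temperature with compound. Reaction started with 40 uM arachidonic acid, 30 min at room temperature. Hydroperoxide measured by Fe-xylenol orange, 573/405 nm absorbance ratio.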
VDR inh: vitamin D3 receptor (human) inhibition; VDR-SRC2-3 peptide fluorescence polarization, 2 h; Potency, µM, without a hit: max response, negative = inhibition, usual class: inhibitors; actives 0.93% (n = 400,000); AID 504847; further: on the % scale 0 is the no-effect control and ±100 the full control effect
Target sequence (P11473 whole entry, looked up): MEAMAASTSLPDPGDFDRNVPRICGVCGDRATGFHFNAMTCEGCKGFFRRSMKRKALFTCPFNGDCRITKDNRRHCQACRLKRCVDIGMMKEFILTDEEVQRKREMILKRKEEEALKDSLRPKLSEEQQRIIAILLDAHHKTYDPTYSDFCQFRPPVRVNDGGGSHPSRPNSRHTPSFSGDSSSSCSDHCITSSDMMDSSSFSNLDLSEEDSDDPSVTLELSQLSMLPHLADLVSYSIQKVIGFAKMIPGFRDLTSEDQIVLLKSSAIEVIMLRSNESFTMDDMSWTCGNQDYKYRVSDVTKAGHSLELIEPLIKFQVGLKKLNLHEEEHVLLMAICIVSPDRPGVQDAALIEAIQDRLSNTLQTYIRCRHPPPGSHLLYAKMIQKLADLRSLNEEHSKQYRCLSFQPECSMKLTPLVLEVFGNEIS
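Inhibition of the VDR/SRC2-3 peptide interaction is quantified by fluorescence polarization. Compounds (23 nl, pintool) incubate with the reagents for 2 hours at ambient room temperature.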
Numbers without * were called inactive; ? = inconclusive; . = no result given; ! = repeats disagree; [ ] = remark or other dose. The call rests on the fitted dose curve; in most records, active means well fitted curve in the direction sought with a large enough effect; inconclusive means small, poorly fitted or top-dose-only effect, or another doubt; inactive means no such curve, though single readings can be large; an effect the other way counts as inactive or inconclusive. Potency means the concentration at half of the fitted maximal effect.

SMILES | G9a block | Glioma ERSR ind | Sfp PPTase inh | 12-LOX inh | VDR inh
CCC1CCCCN1C(=O)Cn1c(-c2ccccc2)nc(C)cc1=O (configuration not stated) | . | . | . | 2.7% | .
O=C(CCN1CCOCC1)NNC(=S)NC(=O)c1ccccc1 | 11.2µM* | -4.7% | 44.7µM* | -16.5% | -11.7%
COc1ccc2c(c1)C(n1c(C)ccc1C)C(=O)N2Cc1ccc(C(F)(F)F)cc1 (configuration not stated) | . | . | . | 12.6µM* | .
Cc1ccc(CN2CCCC3(CCC(=O)N(CCc4cnc[nH]4)C3)C2)s1 (configuration not stated) | . | . | . | 35.6% | .
CCN1CCN(Cc2nc3c(c(=O)n(C)c(=O)n3C)n2Cc2ccc(Cl)cc2)CC1 | . | . | . | 18.6% | .
O=S(=O)(Nc1ccccc1Cl)c1ccc2[nH]c(=S)oc2c1 | 7.08µM* | -1.0% | 2.3% | ? | ?
O=C(c1ccc(NC(=S)NCc2ccco2)cc1)N1CCOCC1 | 44.7µM* | 1.0% | 14.2% | -11.7% | -9.3%
Cc1ccc(NC(=O)C(NC2CCCc3ccccc32)c2ccccc2)c([N+](=O)[O-])c1 (configuration not stated) | 11.2µM* | -4.6% | -41.5% | ? | -24.0%
O=C(NCNC(=O)c1ccccc1)c1ccccc1 | -2.1%[59 µM] | -1.2% | 6.1% | 13.2% | 6.1%
Cc1sc2nc(CSc3n[nH]c(N)n3)[nH]c(=O)c2c1C | -12.7% | -2.4% | 79.4µM* | 4.7% | -8.6%
CCCCN1C[C@H](C)[C@@H](CC(=O)NCc2ccccc2)C1=O | 44.7µM* | -1.0% | 16.6% | -1.8% | 6.1%
O=c1cc(-c2ccccc2)[nH]c2ccc(F)cc12 | 79.4µM*! | 4.3% | 28.1% | -1.8% | -1.9%
O=C(CSc1nc(Cl)nc2nc[nH]c12)NCCc1c[nH]c2ccccc12 | . | . | . | 1.4% | .
COc1ccc(CN(Cc2cccc(C#N)c2)C2CC2)cc1 | . | . | . | -2.8% | .
N#Cc1ccc(COc2ccccc2C#N)cc1 | . | . | . | -34.5% | .
COc1ccc(OC)c(NC(=O)c2cc3sccc3n2C)c1 | 50.1µM* | -0.2% | -25.2% | -15.8% | -7.8%
CN(CC(=O)NC(=O)NCc1ccccc1)Cc1ccsc1 | . | . | . | 43.5% | .
COCCNc1oc(-c2ccccc2C)nc1C#N | . | . | . | -3.9% | .
CCC(NC(=S)NCc1ccc(F)cc1)c1ccc(C(C)C)cc1 (configuration not stated) | 10.2% | -0.9% | 27.0% | ? | -4.1%
Cc1nn(CCc2nn[nH]n2)c2nc(-c3ccc(Br)cc3)cc(C(F)(F)F)c12 | -30.6% | -8.5% | 1.7% | -16.6% | -1.8%
CN(C)S(=O)(=O)c1cc(NC(=O)CN2CCN(c3ccccc3)CC2)ccc1Cl | 14.5%[59 µM] | 6.7% | 20.6% | 8.9% | -16.9%
CC(C)n1cc([C@@H]2C[C@H]3CN(Cc4cccc(Cl)c4)C(=O)[C@]34CCCN24)cn1 | 32.4% | -3.8% | 18.1% | 1.3% | 18.6%
CCN(C(=O)CN1CCN(c2ccc(O)cc2)CC1)c1c(N)n(Cc2ccccc2)c(=O)[nH]c1=O | 8.91µM* | -4.8% | 14.1µM* | ? | -29.1%
S=C1SCN(Cc2cccnc2)CN1Cc1ccccc1 | 1.1% | -4.2% | -19.9% | -17.3% | -1.1%
O=C(NCc1nc(-c2cccs2)no1)c1ccc(Oc2cccnc2)cc1 | . | . | . | 28.2% | .
SMILES | G9a block | Glioma ERSR ind | Sfp PPTase inh | 12-LOX inh | VDR inh
Cc1ccc(NC(=O)N/C=C/c2ccco2)cc1C | 31.6µM* | 0.2% | -21.3% | 28.2µM* | -2.1%
Cc1ccc(-n2nc3c(c2NC(=O)CC(C)C)CS(=O)C3)cc1 (configuration not stated) | 31.6µM* | -3.6% | -8.9% | 39.8µM* | 2.7%
COC[C@@H]1CN(Cc2cccc(C#N)c2)C[C@H]1c1ccncc1 | . | . | . | 68.8% | .
COc1ccc(-n2c(O)c(/C=N/NS(=O)(=O)c3cccc([N+](=O)[O-])c3)c3ccccc3c2=O)cc1OC | 39.8µM* | 2.5% | -14.2% | ? | -18.8%
COc1ccc(OCC(=O)c2c(O)c3ccccc3oc2=O)cc1 | 3.16µM* | 1.8% | 20µM* | ? | 7.3%
CCOC(=O)c1cc(-c2ccccc2)sc1NC(=S)Nc1cccc(C)n1 | . | -5.0% | -20.3% | 20µM* | -3.1%
CCN(CC)c1ccc(/C=N/NS(=O)(=O)c2ccc(C)c([N+](=O)[O-])c2)cc1 | 39.8µM* | 0.2% | -5.2% | ? | 4.7%
Cc1cc(C(=O)COC(=O)c2ccc([N+](=O)[O-])o2)c(C)n1CC1CCCO1 (configuration not stated) | 44.7µM* | -0.9% | -3.0% | 3.9% | -13.1%
COc1ccc(-n2nc(C(=O)N3CCCCC3)c(C)c(C#N)c2=O)cc1 | -1.3% | -0.8% | 19.2% | -10.8% | 9.9%
CC(C)NC(=O)CSc1nc(Cc2cccs2)nc2ccccc12 | 25.1µM* | -0.9% | -2.7% | -14.5% | -6.9%
CCOc1ccc(NC(=O)Cn2c(=O)n(-c3ccccc3)c(=O)c3c2cc(C)n3C)cc1 | . | . | . | -4.4% | .
CCCCc1cc(O)c(CCCC)c(O)c1 | -28.9% | 22.4µM* | 9.1% | ? | 18.6%
COc1cc(C2CC(=O)N3CN(c4ccccc4C)CSC3=C2C#N)cc(OC)c1OC (configuration not stated) | 1.41µM* | . | 2.82µM* | ? | .
Cc1nn(C)c(C)c1CN(C)C(=O)CCCC(=O)O | 2.3%[59 µM] | -2.0% | 0.7% | 17.8µM* | -2.4%
O=C(NNS(=O)(=O)c1ccc([N+](=O)[O-])cc1)c1ccc2ccccc2c1O | 70.8µM* | -0.9% | -11.0% | -20.5% | 3.2%
CCc1ccc2c(c1)N(C[C@H](C)CN(C)C)c1ccccc1S2 | 17.8µM* | -8.2% | -9.6% | . | -6.8%
O=C(C1COc2cc(S(=O)(=O)Nc3ccc(F)cc3)ccc2O1)N1CCCCC1 (configuration not stated) | . | . | . | -1.6% | .
CC1CCCCN1S(=O)(=O)c1ccc(C(=O)N(CCCN(C)C)c2nc3ccc(Br)cc3s2)cc1 (configuration not stated) | . | -10.1% | 50.1µM* | 434.8% | -8.7%
CC(NC(=O)C1(N2CCCCC2)Cc2ccccc2C1)c1cnn(C)c1 (configuration not stated) | . | . | . | 5.1% | .
Cc1ccc(-c2cc(C34CC5CC(CC(C5)C3)C4)nc3sc4c(c23)CCC4)cc1 | . | . | . | -29.8% | .
O=C(NC(=S)Nc1cccnc1)c1cccc(Br)c1 | 35.5µM* | -0.7% | 1.9% | -13.2% | -10.2%
Cc1ccc(S(=O)(=O)Nc2nc(C)c(C(=O)NNS(=O)(=O)c3ccccc3)s2)cc1 | 50.1µM* | -4.3% | 5.6% | ? | 2.5%
CCOCCCn1c(SCC(=O)Nc2oc(C)c3c(C)n[nH]c(=O)c23)nnc1-c1ccncc1 | 35.5µM* | -5.0% | . | -10.8% | -13.8%
O=C(c1ccc(F)cc1)[C@@H]1[C@H]2C(=O)[C@@H]3OC[C@@H](O3)[C@@H]12 | . | . | . | 64.6% | .
